In the library only some 0.93% were active in any assay of this set; here they are far more common.
RPL19A-GFP yeast = RPL19A-GFP expression modulators in yeast, primary screen, cell-based, S. cerevisiae, multiplex flow cytometry, MLPCN. percent response vs DMSO, % at 10 µM. S. cerevisiae RPL19A-GFP strain, 3 h; stronger effect = lower value. actives 0.3% (n = 330,000);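 active = percent response vs DMSO below 50%; inconclusive = fewer than 70 events counted for the yeast strain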;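 also: median channel GFP fluorescence of the barcoded RPL19A-GFP strain; ratio of sample median GFP to plate DMSO average so 100% = DMSO; lower means less RPL19A-GFP as with rapamycin TOR inhibition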
MEP2-GFP yeast = modulators of MEP2-GFP levels in yeast, primary screen, S. cerevisiae, multiplex flow cytometry, MLPCN library. S. cerevisiae MEP2-GFP strain, 3 h; 100% = DMSO control level. actives 0.51% (n = 330,000). GFP response vs DMSO, % at 10 µM. AID 2016, 2009;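 active = GFP response versus DMSO above a set limit, roughly screen mean plus 3 SD, cut at about 180% in these data; inconclusive = fewer than 70 cells counted for a yeast strain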;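 also: median GFP fluorescence of the barcode-gated MEP2-GFP cells per well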
AGP1-GFP MLPCN = modulators of AGP1-GFP expression in yeast TOR pathway, primary screen, cell-based, multiplex flow cytometry, S. cerevisiae, MLPCN library | GFP response vs DMSO, % at 10 µM | actives 0.02% (n = 320,000) | AID 2066, 2009 | 3 h; GFP as percent of DMSO wells;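 active = GFP response relative to DMSO above a set limit, near screen average plus 3 SD, cut at about 150% in these data; inconclusive = fewer than 70 cells counted for the yeast strain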;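 also: median GFP channel fluorescence of the gated AGP1 strain per well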
LAP4 TOR yeast = modulators of LAP4-GFP expression in yeast, primary screen, S. cerevisiae, multiplex flow cytometry, MLPCN library. GFP response vs DMSO, % at 10 µM. 3 h; median GFP as percent of DMSO wells. actives 0.34% (n = 320,000);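 active = GFP response vs DMSO above a set limit, about the screen mean plus 3 SD, cut at about 150% in these data; inconclusive = under 70 cell events counted for the yeast strain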
CIT2 TOR yeast = modulators of CIT2-GFP expression in yeast, primary screen, S. cerevisiae, GFP fusion, multiplex flow cytometry, MLPCN library | S. cerevisiae CIT2-GFP strain, 3 h; 100 means same as DMSO wells | GFP response vs DMSO, % at 10 µM | actives 0.065% (n = 320,000);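 active = GFP response relative to DMSO above a set limit, near the screen mean plus 3 SD, cut at about 150% in these data; inconclusive = Fewer than 70 cells measured for a yeast strain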;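 also: ratio of well median GFP fluorescence to mean of DMSO wells on the plate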
Active calls of the source: *; [ ] = dose if it differs, or a comment.

Screening N=c1c(C(=O)NC2CCCCC2)cc2c(=O)n3ccccc3nc2n1Cc1cccnc1 returned RPL19A-GFP yeast 33*[may fluoresce violet], MEP2-GFP yeast 180*[may fluoresce violet], AGP1-GFP MLPCN inconclusive, LAP4 TOR yeast inconclusive and CIT2 TOR yeast inconclusive.
`COc1cc(/C=N/NC(=O)c2ccc3c(c2)OCCO3)cc(Br)c1O` gave RPL19A-GFP yeast 96, MEP2-GFP yeast 97, AGP1-GFP MLPCN 102, LAP4 TOR yeast 101 and CIT2 TOR yeast 95.
`O=C(CSCc1ccc(Cl)cc1)N1CCOCC1` gave RPL19A-GFP yeast 101, MEP2-GFP yeast 99, AGP1-GFP MLPCN 102, LAP4 TOR yeast 93 and CIT2 TOR yeast 102.
COc1ccc(NC(=O)Nc2ccon2)c(OC)c1 was read as RPL19A-GFP yeast 107, MEP2-GFP yeast 195*, AGP1-GFP MLPCN 104, LAP4 TOR yeast 132 and CIT2 TOR yeast 143.
Screening O=C(Nc1ccc(S(=O)(=O)N2CCOCC2)cc1)c1ccc([N+](=O)[O-])cc1Cl returned RPL19A-GFP yeast 107, MEP2-GFP yeast 307*, AGP1-GFP MLPCN 108, LAP4 TOR yeast 118 and CIT2 TOR yeast 101.
CCC(CC)NC(=O)Cc1ccc(F)cc1 was read as RPL19A-GFP yeast 267, MEP2-GFP yeast active[may fluoresce green], AGP1-GFP MLPCN 251*[may fluoresce green], LAP4 TOR yeast 921*[may fluoresce green] and CIT2 TOR yeast active[may fluoresce green].
`COc1cccc2oc3cc(C#CC4(O)CCCCC4)ccc3c(=O)c12` gave RPL19A-GFP yeast 94, MEP2-GFP yeast 94, AGP1-GFP MLPCN 81, LAP4 TOR yeast 127 and CIT2 TOR yeast 64.
CN1CCN(C(=O)CSc2nnc(COc3ccccc3)o2)CC1 was read as RPL19A-GFP yeast 53, MEP2-GFP yeast 201*[may fluoresce violet], AGP1-GFP MLPCN inconclusive, LAP4 TOR yeast 79 and CIT2 TOR yeast inconclusive.
COC(=O)c1cn(C(=O)c2ccc(OC)c(OC)c2)c2ccccc12 was read as RPL19A-GFP yeast 106, MEP2-GFP yeast 113, AGP1-GFP MLPCN 102, LAP4 TOR yeast 103 and CIT2 TOR yeast 106.
`Cc1ccc(S(=O)(=O)c2cc3c(=O)n4ccccc4nc3n(CCCN3CCOCC3)c2=N)cc1C` gave RPL19A-GFP yeast 41*[may fluoresce violet], MEP2-GFP yeast 136, AGP1-GFP MLPCN inconclusive, LAP4 TOR yeast 86 and CIT2 TOR yeast inconclusive.
For Cc1cccn2c(=O)c3cc(C(=O)NCC4CCCO4)c(=N)n(Cc4cccnc4)c3nc12 (stereo unspecified) the results were RPL19A-GFP yeast 12*[may fluoresce violet], MEP2-GFP yeast inconclusive, AGP1-GFP MLPCN inconclusive, LAP4 TOR yeast inconclusive and CIT2 TOR yeast inconclusive.
O=C(NCc1ccccc1)C(=O)NCC1OCCN1S(=O)(=O)c1ccc2c(c1)OCCO2 (stereo unspecified) was read as RPL19A-GFP yeast 99, MEP2-GFP yeast 104, AGP1-GFP MLPCN 107, LAP4 TOR yeast 105 and CIT2 TOR yeast 104.
`CC1(C)CC2(C)OC(=N)C1(C#N)C2(C#N)C#N` (stereo unspecified) gave RPL19A-GFP yeast 99, MEP2-GFP yeast 107, AGP1-GFP MLPCN 103, LAP4 TOR yeast 107 and CIT2 TOR yeast 97.
Screening CC(C(=O)Nc1ccc(F)cc1Cl)N(C)CCOc1ccccc1 (stereo unspecified) returned RPL19A-GFP yeast 105, MEP2-GFP yeast 103, AGP1-GFP MLPCN 100, LAP4 TOR yeast 97 and CIT2 TOR yeast 107.
Cc1cc(OCC(=O)Nc2ccc(S(=O)(=O)N3CCN(C)CC3)cc2)ccc1Br was read as RPL19A-GFP yeast 106, MEP2-GFP yeast 110, AGP1-GFP MLPCN 115, LAP4 TOR yeast 157* and CIT2 TOR yeast 105.
For COCCNC(=O)C(c1ccc(C)cc1)N(Cc1ccco1)C(=O)CCC(=O)Nc1ccccn1 (stereo unspecified) the results were RPL19A-GFP yeast 66, MEP2-GFP yeast 210*[may fluoresce violet], AGP1-GFP MLPCN 75, LAP4 TOR yeast 86 and CIT2 TOR yeast inconclusive.
`CCN(CC)S(=O)(=O)c1ccc(C(=O)NCC2CCCCC2)cc1` gave RPL19A-GFP yeast 30*[may fluoresce violet], MEP2-GFP yeast 194*[may fluoresce violet], AGP1-GFP MLPCN inconclusive, LAP4 TOR yeast 57 and CIT2 TOR yeast inconclusive.
For Cc1cc(S(=O)(=O)NCc2ccccc2)ccc1OCC(=O)NCc1cccnc1 the results were RPL19A-GFP yeast 46*[may fluoresce violet], MEP2-GFP yeast 224*[may fluoresce violet], AGP1-GFP MLPCN inconclusive, LAP4 TOR yeast 94 and CIT2 TOR yeast inconclusive.
COC(=O)c1[nH]c2ccc(Br)cc2c1NC(=O)CN1CCN(C2CCCCC2)CC1 was read as RPL19A-GFP yeast 17*[may fluoresce violet], MEP2-GFP yeast 281*[may fluoresce violet], AGP1-GFP MLPCN 71, LAP4 TOR yeast 97 and CIT2 TOR yeast inconclusive.
`Cc1cnccc1CN(C)C(=O)C1CCC(=O)N(Cc2ccccc2F)C1` (stereo unspecified) gave RPL19A-GFP yeast 32*[may fluoresce violet], MEP2-GFP yeast 121, AGP1-GFP MLPCN inconclusive, LAP4 TOR yeast 76 and CIT2 TOR yeast inconclusive.
`N=c1c(S(=O)(=O)c2ccccc2)cc2c(=O)n3ccccc3nc2n1CCCN1CCOCC1` gave RPL19A-GFP yeast 86, MEP2-GFP yeast 233*[may fluoresce violet], AGP1-GFP MLPCN inconclusive, LAP4 TOR yeast 88 and CIT2 TOR yeast inconclusive.
CCOC(=O)N1CCC(NC(=O)c2cc3c(-c4cccc(OC)c4)nn(C)c3s2)CC1 was read as RPL19A-GFP yeast 55, MEP2-GFP yeast 97, AGP1-GFP MLPCN 100, LAP4 TOR yeast 214* and CIT2 TOR yeast 90.
O=C(NCc1ccccn1)c1ccc(OC2CCN(Cc3ccc(F)cc3F)CC2)cc1 was read as RPL19A-GFP yeast 101, MEP2-GFP yeast 110, AGP1-GFP MLPCN 106, LAP4 TOR yeast 91 and CIT2 TOR yeast 103.
For COc1cccc(N=CC2=C(O)CCCC2=O)c1 the results were RPL19A-GFP yeast 93, MEP2-GFP yeast 102, AGP1-GFP MLPCN 99, LAP4 TOR yeast 106 and CIT2 TOR yeast 92.
O=C(CSc1nnc(CCCN2C(=O)c3cccc4cccc(c34)C2=O)n1-c1ccccc1)N1CCCCC1 was read as RPL19A-GFP yeast 22*[may fluoresce violet], MEP2-GFP yeast 248*[may fluoresce violet], AGP1-GFP MLPCN inconclusive, LAP4 TOR yeast 67 and CIT2 TOR yeast inconclusive.
Screening CCN(CC)c1ccc(C2C(C(C)=O)C(=O)CC(C)(O)C2C(C)=O)cc1 (stereo unspecified) returned RPL19A-GFP yeast 14*[may fluoresce violet], MEP2-GFP yeast 249*[may fluoresce violet], AGP1-GFP MLPCN inconclusive, LAP4 TOR yeast inconclusive and CIT2 TOR yeast inconclusive.
Screening C/C=C/c1ccc(OCC(=O)Nc2ccc(OC)c(OC)c2)c(OC)c1 returned RPL19A-GFP yeast 90, MEP2-GFP yeast 90, AGP1-GFP MLPCN 85, LAP4 TOR yeast 92 and CIT2 TOR yeast 88.
`CCSc1nnc(NC(=O)c2ccc3ccccc3n2)s1` gave RPL19A-GFP yeast 54, MEP2-GFP yeast 208*[may fluoresce violet], LAP4 TOR yeast 128 and CIT2 TOR yeast inconclusive.
